About 950 (1.4%) of roughly 69,000 compounds showed an effect of 50% or more. The sample as a whole holds a higher share of strong results than the screen did.
system: Mycobacterium tuberculosis; experiment: Cornell M. t heat shock assay; type: functional, organism-based; parameters: dose or concentration left out as unconfirmed; further: in the data most compounds retested in dose-response had high values

Compound	Percent Effect [%]
NC(=O)c1ccc(CNC(=O)Nc2cn[nH]c2)cc1	-17.84
Cl.O=C(C1CCC1)N1C[C@@H](c2ccsc2)[C@@H]2CN(C3CCCC3)CC[C@@H]21	-4.778
O=c1[nH]c(-c2ccccc2)nc2c1CCN(S(=O)(=O)N1CCCC1)C2	5.135
Cc1ccc(C(=O)Nc2ccc(N3CCC(O)CC3)c(C#N)c2)s1	25.13
CN(C)[C@@H]1CCN(C(=O)c2ccsc2)[C@H]1Cc1cccnc1.O=C(O)C(F)(F)F.O=C(O)C(F)(F)F	-16.81
CN(Cc1cccnc1)C1CC2(CCN(c3ccccn3)CC2)C1.O=C(O)C(F)(F)F.O=C(O)C(F)(F)F.O=C(O)C(F)(F)F	-2.81
O=C(O)C(F)(F)F.O=C1C[C@H]2[C@H](CCN2Cc2ccccn2)N1CC1CC1	-8.238
COc1ccc(CN2C[C@@H]3OCCN(CC4CCCO4)[C@@H]3C2)cc1.O=C(O)C(F)(F)F.O=C(O)C(F)(F)F (stereo partly specified)	2.354
CCCNCc1ncc(C)c(OC)c1C	-10.29
O=C(O)C(F)(F)F.O=C(O)C(F)(F)F.O=C(O)C(F)(F)F.O=C1CO[C@@H]2CN(Cc3ccncc3)C[C@H]2N1Cc1ccncc1	-33.4
O=C(O)C(F)(F)F.c1cnc(N2CCO[C@H]3[C@H](OCC4CCOCC4)CC[C@@H]32)nc1	52.27
Cc1ccc(-c2cc(C3CCNCC3)nc(C)n2)cc1.Cl	-12.8
NC(=O)NC(=O)CN1CCN(c2nccs2)CC1	-3.548
CS(=O)(=O)NCc1cc(=O)n2c(n1)CN(CC1CC1)CCC2.O=C(O)C(F)(F)F	5.307
O=C1c2cnc(N3CCC(O)CC3)nc2CN1Cc1cccc(F)c1	-32.08
O=S(=O)(NCCCN1CCCC1)c1cc(F)cc(F)c1	-10.46
COCC(=O)NCc1cc(=O)n2c(n1)CN(CC1CCOC1)CCC2.O=C(O)C(F)(F)F (stereo unspecified)	-14.54
c1ccc(Cn2ccnc2CN2CCCC2c2noc(C3CC3)n2)cc1 (stereo unspecified)	104.2
O=C(NCc1ccc(F)cc1)C1CCCN(c2ccc3nncn3n2)C1 (stereo unspecified)	-16.16

Compound	Percent Effect [%]
CCC(N)C(=O)N1CCC(OCc2ccc(Cl)c(Cl)c2)CC1.Cl (stereo unspecified)	20.26
Cc1ccc(CN[C@@H]2COC[C@H]2c2ccc(F)cc2)cc1C.O=C(O)CC(O)(CC(=O)O)C(=O)O	-6.111
CC/N=c1\nc(NCC)nc2n1C(O)(Nc1cc(C)ccc1C)CS2 (stereo unspecified)	7.529
CN(Cc1ccco1)Cc1cncc2c1CCN(Cc1ccoc1)C2.Cl.Cl.Cl	-8.81
O=C(O)C(F)(F)F.O=C(O)C(F)(F)F.c1cc(CO[C@@H]2CC[C@H]3[C@H]2OCCN3CC2CCOCC2)ccn1	-2.91
Cn1cc(CN2C[C@@H]3COC[C@]3(C(=O)NCCc3ccccc3)C2)cn1.O=C(O)C(F)(F)F	-18.43
C[C@H]1CN(Cc2cccc(F)c2)C[C@@]12CCN(CC(=O)N(C)C)C2=O.O=C(O)C(F)(F)F	-2.321
Cc1ccc(C)c(NC(=O)C(C)N2CCCN(c3nccs3)CC2)c1 (stereo unspecified)	26
O=C(Cc1ccccn1)N1CCN2C[C@H](Oc3cccc(F)c3)C[C@H]2C1.O=C(O)C(F)(F)F.O=C(O)C(F)(F)F	-12.23
Cc1ccccc1N1CCN(c2nc(N(C)C)nc3c2CCNC3)CC1	99.74
Cc1nc(CN2CCC23CCN(Cc2ccco2)CC3)cs1	77.77
CCn1cc(NC(=O)CN2C(=O)CC(C)(C)c3ccccc32)cn1	52.7
CCc1noc(CNc2c(F)cccc2-n2cccn2)n1	-3.038
COc1ccc(Oc2ncccc2NC(=O)N2CC[C@H](O)C2)cc1	-5.111
Cc1noc(C)c1C(=O)N[C@@H]1CCC[C@@H](Oc2ccccc2)[C@@H]1O	10.41
Cn1c(N2CCOCC2)nc2cc(C(=O)N3CCCOCC3)ccc21	-23.59
CC(=O)N1C[C@@H]2CC[C@H](C1)N(S(=O)(=O)c1ccc(C#N)cc1Cl)C2	12.47
CCc1cnc(CN(C(C)=O)C2CCN(CCc3ccccn3)C2)o1 (stereo unspecified)	-12.32
CN1CCN(C(=O)c2nnc3ccc(Cl)cc3n2)CC1	68.14

Compound	Percent Effect [%]
Cc1nc(Nc2cnccn2)cc(C2CCCN2)n1.Cl (stereo unspecified)	-30.38
CNC(=O)C1CCN(Cc2nc(-c3ccc(SC)cc3)oc2C)C1 (stereo unspecified)	12.81
Fc1cnc(N2CCCC3(COCCN(c4nccs4)C3)C2)nc1.O=C(O)C(F)(F)F.O=C(O)C(F)(F)F (stereo unspecified)	4.049
COCCNS(=O)(=O)c1cccc2c1CN(C(=O)c1ccccc1)CC2	-0.08173
COCC(C)NCc1nc(-c2ccc(C)cc2)c(-c2ccccn2)[nH]1 (stereo unspecified)	76.34
CSc1ncccc1C(=O)N1C[C@H]2CC[C@@H]1CN(C(=O)N(C)C)C2	-1.597
Cc1cccc(C)c1CCNC(=O)N1CCCC2(C1)OCCO2	5.49
O=C(O)C(F)(F)F.c1cnc(N2CCO[C@H]3[C@H](OCC4CC4)CC[C@@H]32)nc1	10.71
CCCc1cc(=O)n(CC(=O)NC(C)C)c(-n2nc(C)cc2C)n1	96.11
Cc1nc(C(Cc2ccsc2)NC(=O)CCN2CCOCC2)sc1C (stereo unspecified)	3.097
O=C(O)C(F)(F)F.O=C1Nc2ccccc2C12CCN(Cc1cccs1)CC2	-5.404
Cc1cc(-n2cncn2)n2ncnc2n1	61.29
COc1ccc(NC(=O)Cn2nc(C)c(C(C)=O)c2C)cc1	105.6
Cc1cnn(CC2CCCN2Cc2nc3ccccc3nc2C)c1 (stereo unspecified)	7.151
Cc1nc(N2CCOCC2)nc2c1CCN(Cc1ccsc1)CC2.O=C(O)C(F)(F)F	3.426
Cc1ccc(CN2CCC(O)(Cn3ccc4ncccc43)CC2)o1.Cl	-13.38
NCC(c1ccccc1)N1CCc2sccc2C1 (stereo unspecified)	4.411
CC1(c2ccccc2)CCCN(Cc2cncn2C2CCCC2)C1 (stereo unspecified)	105.4

Source: ChEMBL document CHEMBL3988442, “University of Dundee, Small-Polar-MMV Screening Library” (2021)
